Measurements reported in PubChem BioAssay (EPA / NIEHS).
Values joined by “and” are separate entries in the source; they are usually repeats but may differ in a detail not shown here. Equal entries are not always repeated. Some structures have more than one record in an assay (separate samples or runs), and their calls can disagree. Active and inactive are the calls of the source. Rule for the calls: active = hit-call score of the fitted dose curve at least 0.9, where 1 is the maximum; inactive = score below 0.9.

How the values were obtained:
[1] = read-out: Urokinase-type plasminogen activator receptor (uPAR), PLAUR (gene 5329); test: BSK_BE3C_uPAR: BioMAP Diversity Plus: BE3C Assay for Urokinase-type plasminogen activator receptor (uPAR) Biomarker Activity (AID 2283039); conditions: primary human bronchial epithelial cells; actives raise or lower the signal;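 for outcome: uPAR protein level measured by ELISA on the cells; cells exposed to compound for one day before measurement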
Method in brief: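 ELISA readout of uPAR on human lung primary bronchial epithelial cells, 24 h post-dosing. Bidirectional curve fit relative to DMSO vehicle baseline; gain or loss of signal both scored.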

[2] = read-out: Interleukin-6 (IL6), IL6 (gene 3569); test: BSK_CASM3C_IL6: BioMAP Diversity Plus: CASM3C Assay for Interleukin-6 (IL6) Biomarker Activity for (AID 2283040); conditions: primary human coronary artery smooth muscle cells; actives raise or lower the signal
[3] = read-out: Tissue plasminogen activator (tPA), PLAT (gene 5327); test: BSK_BE3C_tPA: BioMAP Diversity Plus: BE3C Assay for Tissue plasminogen activator (tPA) Biomarker Activity (AID 2283041); conditions: primary human bronchial epithelial cells; actives raise or lower the signal;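 for outcome: tPA level quantified by ELISA one day after compound addition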
Method in brief: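 ELISA read-out of tPA on human primary bronchial epithelial cells, 24 h post-dosing; bidirectional fit vs DMSO negative control/baseline.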

[4] = read-out: Interleukin-8 (IL8), CXCL8 (gene 3576); test: BSK_CASM3C_IL8: BioMAP Diversity Plus: CASM3C Assay for Interleukin-8 (IL8) Biomarker Activity (AID 2283042); conditions: primary human coronary artery smooth muscle cells; actives raise or lower the signal;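 note: IL-8 protein level quantified by ELISA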
[5] = read-out: Human Leukocyte Antigen - DR isotype (HLADR), HLA-DRA (gene 3122); test: BSK_CASM3C_HLADR: BioMAP Diversity Plus: CASM3C Assay for Human Leukocyte Antigen - DR isotype (HLADR) Biomarker Activity (AID 2283043); conditions: primary human coronary artery smooth muscle cells; actives raise or lower the signal;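 note: cell-surface HLA-DR protein level quantified by ELISA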
[6] = read-out: Macrophage colony-stimulating factor (MCSF), CSF1 (gene 1435); test: BSK_CASM3C_MCSF: BioMAP Diversity Plus: CASM3C Assay for Macrophage colony-stimulating factor (MCSF) Biomarker Activity (AID 2283044); conditions: primary human coronary artery smooth muscle cells; actives raise or lower the signal;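 note: M-CSF protein amount quantified by ELISA after 24 h exposure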
[7] = read-out: Low-density lipoprotein receptor (LDLR), LDLR (gene 3949); test: BSK_CASM3C_LDLR: BioMAP Diversity Plus: CASM3C Assay for Low-density lipoprotein receptor (LDLR) Biomarker Activity (AID 2283045); conditions: primary human coronary artery smooth muscle cells; actives raise or lower the signal;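 note: LDLR protein level on the cell surface quantified by ELISA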
[8] = read-out: Monocyte Chemoattractant Protein-1 (MCP1), CCL2 (gene 6347); test: BSK_CASM3C_MCP1: BioMAP Diversity Plus: CASM3C Assay for Monocyte Chemoattractant Protein-1 (MCP1) Biomarker Activity (AID 2283046); conditions: primary human coronary artery smooth muscle cells; actives raise or lower the signal;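 note: MCP-1 level quantified by ELISA 24 h after dosing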
[9] = BSK_CASM3C_Proliferation: Cell Proliferation Assessment in the BioMAP Diversity Plus: CASM3C Assay (AID 2283047); conditions: primary human coronary artery smooth muscle cells;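 note: sulforhodamine B total protein stain as relative cell number at 560 nm; sub-confluent cells exposed 48 h before staining; fitted both ways against DMSO so gain or loss of cell number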
[10] = read-out: Monokine induced gamma interferon (MIG), CXCL9 (gene 4283); test: BSK_CASM3C_MIG: BioMAP Diversity Plus: CASM3C Assay for Monokine induced gamma interferon (MIG) Biomarker Activity (AID 2283048); conditions: primary human coronary artery smooth muscle cells; actives raise or lower the signal;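 note: MIG protein level measured by ELISA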

SMILES	outcome [1]	outcome [2]	outcome [3]	outcome [4]	outcome [5]	outcome [6]	outcome [7]	outcome [8]	outcome [9]	outcome [10]	AC50 [9]	AC50 [1]	AC50 [2]	AC50 [4]	AC50 [6]	AC50 [8]	AC50 [10]	AC50 [7]	AC50 [3]	AC50 [5]
CC1=NNC(=O)N(/N=C/c2cccnc2)C1	inactive	inactive	inactive	inactive	inactive	inactive	inactive	inactive	inactive	inactive	–	–	–	–	–	–	–	–	–	–
CCOP(=S)(Oc1cnc(C(C)(C)C)nc1)OC(C)C (stereo unspecified)	inactive	inactive	inactive	inactive	inactive	inactive	inactive	inactive	–	inactive	32.2 µM (active)	–	–	–	–	–	–	–	–	–
Cc1ccn2nc(S(=O)(=O)Nc3c(F)cccc3F)nc2n1	inactive	inactive	inactive	inactive	inactive	inactive	inactive	inactive	inactive	inactive	–	–	–	–	–	–	–	–	–	–
COP(=O)(OC)OC(Br)C(Cl)(Cl)Br (stereo unspecified)	–	–	inactive	–	inactive	–	inactive	–	–	–	11.2 µM (active)	36.6 µM (active)	31.2 µM (active)	32.2 µM (active)	27.7 µM (active)	28.6 µM (active)	29.8 µM (active)	–	–	–
CSc1nnc(C(C)(C)C)c(=O)n1N	inactive	inactive	inactive	inactive	inactive	inactive	–	inactive	inactive	inactive	–	–	–	–	–	–	–	4.43 µM (active)	–	–
CC(C)[C@H](C(=O)O[C@H](C#N)c1cccc(Oc2ccccc2)c1)c1ccc(Cl)cc1	–	inactive	inactive	inactive	inactive	inactive	inactive	inactive	–	inactive	9.47 µM (active)	5.23 µM (active)	–	–	–	–	–	–	–	–
CCOP(=O)(NC(C)C)Oc1ccc(SC)c(C)c1 (stereo unspecified)	–	inactive	inactive	inactive	inactive	inactive	inactive	inactive	inactive	inactive	–	5.54 µM (active)	–	–	–	–	–	–	–	–
O=[N+]([O-])c1cc(C(F)(F)F)c(Cl)c([N+](=O)[O-])c1Nc1ncc(C(F)(F)F)cc1Cl	–	inactive	–	–	–	–	inactive	–	–	–	2.28 µM (active) and 1.22 µM (active)	7.71 µM (active) and 8.37 µM (active)	3.6 µM (active)	4.49 µM (active) and 10.8 µM (active)	1.72 µM (active) and 6.05 µM (active)	4.23 µM (active) and 9.83 µM (active)	3.98 µM (active) and 8.05 µM (active)	–	20 µM (active)	2.16 µM (active) and 10 µM (active)
COP(=O)(OC)SCn1c(=O)oc2cc(Cl)cnc21	inactive	inactive	inactive	inactive	inactive	–	inactive	–	–	–	21.5 µM (active)	–	–	–	9.42 µM (active)	20 µM (active)	38.8 µM (active)	–	–	–
COP(=O)(OC)C(O)C(Cl)(Cl)Cl (stereo unspecified)	–	inactive	inactive	inactive	inactive	inactive	inactive	inactive	–	inactive	20 µM (active)	5.49 µM (active)	–	–	–	–	–	–	–	–
Cc1cc(C2CC2)nc(Nc2ccccc2)n1	inactive	inactive	inactive	inactive	inactive	inactive	inactive	inactive	–	inactive	14.4 µM (active)	–	–	–	–	–	–	–	–	–
S=C1NCCN1	–	inactive	inactive	inactive	inactive	inactive	inactive	inactive	inactive	inactive	–	0.397 µM (active)	–	–	–	–	–	–	–	–
C[Si](Cn1cncn1)(c1ccc(F)cc1)c1ccc(F)cc1	inactive	inactive	inactive	inactive	inactive	inactive	inactive	inactive	inactive	inactive	–	–	–	–	–	–	–	–	–	–
CC(Oc1cccc(Cl)c1)C(=O)O (stereo unspecified)	inactive	inactive	inactive	inactive	inactive	inactive	inactive	inactive	inactive	inactive	–	–	–	–	–	–	–	–	–	–
CCCCN(CC)c1c([N+](=O)[O-])cc(C(F)(F)F)cc1[N+](=O)[O-]	inactive	inactive	inactive	inactive	inactive	inactive	inactive	inactive	inactive	inactive	–	–	–	–	–	–	–	–	–	–
CON=C(C(=O)OC)c1ccccc1CON=C(C)c1cccc(C(F)(F)F)c1	–	–	inactive	inactive	inactive	inactive	inactive	–	–	inactive	8.75 µM (active)	5.37 µM (active)	1.92 µM (active)	–	–	2.68 µM (active)	–	–	–	–
CC(C1CC1)C(O)(Cn1cncn1)c1ccc(Cl)cc1 (stereo unspecified)	inactive	inactive	inactive	inactive	inactive	inactive	inactive	inactive	inactive	inactive	–	–	–	–	–	–	–	–	–	–
CCOC(=O)CC(SP(=O)(OC)OC)C(=O)OCC (stereo unspecified)	inactive	inactive	inactive	inactive	inactive	inactive	inactive	inactive	inactive	inactive	–	–	–	–	–	–	–	–	–	–
